From PubChem
The sample as a whole holds a higher share of hits than the screen did.
Pf Dd2 growth: qHTS Primary assay for Inhibitors of Plasmodium falciparum Dd2 growth in vitro; P. falciparum Dd2 growth, SYBR Green, 72 h; Potency, µM (highest dose often 28.9 µM), for inactives: at the top dose activity, negative = inhibition, usual class: inhibitors; hit rate 4.3% among 120,000; active means well fitted inhibition curve with a large enough effect;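 further: plate controls were DMSO vehicle for no effect and reference drug for full effect; nearly all actives have a fitted effect of over 65% in size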
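Readout: SYBR Green fluorescence, 485 nm excitation, 535 nm emission, after ~16 h lysis at 37C. Before that, Dd2-infected red cells (2.5% hematocrit) grew 72 h with compound, 29 uM top final concentration.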
Starred values were filed as active, the others as inactive; [ ] = dose if it differs, or a comment. Potency means the concentration at half of the fitted maximal effect.

Screening CCc1n[nH]c(CC2CCN(C(=O)c3ccccc3)CC2)n1 returned Pf Dd2 growth -6%.
O=C(NCc1nnnn1-c1ccccc1)C1CC2(CCNCC2)CN1 (centres undefined) was read as Pf Dd2 growth 0%.
For CC(=O)C1=C(c2ccc(Br)cc2)N(C(C)=O)n2c(nnc2C2CCCCC2)S1 the results were Pf Dd2 growth 1.4µM*.
COc1ccc([S+](=O)([O-])N2CC3(CCN(CC(=O)O)CC3)c3cc(OC)c(OCC4CCCC4)cc32)cc1 was read as Pf Dd2 growth inactive.
`C#C[C@H]1CN2CC[C@H]1C[C@@H]2CNS(=O)(=O)c1cccs1` gave Pf Dd2 growth 8.9µM*.
CN(C)CCNC(=O)c1nc(-c2ccc(N3CCN(C)CC3)cc2)cc2c1ccn2C was read as Pf Dd2 growth 11µM*.
Cc1ccc(C)c(NC(=O)c2ccc3c(c2)CCN3S(=O)(=O)c2ccccc2)c1 was read as Pf Dd2 growth -19%.
Screening Clc1cccnc1-c1cc(NCc2ccccn2)nc2[nH]ccc12 returned Pf Dd2 growth 8.9µM*.
Screening CN(C)CC(O)COc1ccc(CN2CCN(c3ncc[nH]c3=O)CC2)cc1 (centres undefined) returned Pf Dd2 growth -14%.
`O=C1CCC2(CCN(C/C=C/c3ccccc3)CC2)CN1CCCn1ccnc1` gave Pf Dd2 growth 10µM*.
For O=C(NC1CCOCC1)c1ccc2c(c1)OCCN(c1ccccc1)C2 the results were Pf Dd2 growth inactive.
CSc1ccc(Cn2nnc(C(=O)Nc3ccc(C)cc3Cl)c2N)cc1 was read as Pf Dd2 growth 2%.
For O=C(NCCc1ccccc1)c1ccc2c(c1)OCCN(c1ccccc1)C2 the results were Pf Dd2 growth 10µM*.
For COCCNc1cc(-c2cncc(C(=O)N3CCOCC3)n2)c2cc[nH]c2n1 the results were Pf Dd2 growth -12%.
Screening O=C1NCCCCCCN(C(=O)Cc2ccccc2)[C@H]2CCCC[C@@H]12 returned Pf Dd2 growth inactive.
O=C(O)CCC(=O)N1Cc2ccccc2CC2(CCCN(Cc3ccncc3)C2)C1 (centres undefined) was read as Pf Dd2 growth 0%.
Cc1cn2nc(C(=O)N3CCC(NC(=O)c4ccccc4C)CC3)cc2c(=O)[nH]1 was read as Pf Dd2 growth -9%.
For C[C@@]1(O)CCN(C(=O)CCCS(N)(=O)=O)C[C@@H]1Cc1ccccc1 the results were Pf Dd2 growth 16%.
COc1ccc(-c2cc3c(ccn3C(C)C)c(C(=O)NCc3c(C)cc(C)[nH]c3=O)n2)cn1 was read as Pf Dd2 growth 6.3µM*.
`O=C(Cc1cccc(F)c1)NCCC1CCN(C(=O)Nc2ccccc2F)CC1` gave Pf Dd2 growth -19%.
For COCCn1nc2n(c1=O)CCN(C(=O)c1ncccc1C)CC2 the results were Pf Dd2 growth inactive.
For COCCN1C(=O)c2ccccc2C(C(=O)Nc2cc(OC)cc(OC)c2)C12CCCC2 (centres undefined) the results were Pf Dd2 growth 11µM*.
For COC(=O)CO[C@@H]1CO[C@H]2[C@@H]1OC[C@@H]2NC(=O)Nc1cccc(C(F)(F)F)c1 the results were Pf Dd2 growth -13%[44.1 µM].
`O=C1CCCCC(Cc2ccccc2)(C(=O)NCCc2ccccc2)N1` (centres undefined) gave Pf Dd2 growth -19%.
CCCC(=O)N1Cc2ccccc2CC2(CCN(Cc3ccncc3)C2)C1 (centres undefined) was read as Pf Dd2 growth 11µM*.
For C[S+](=O)([O-])c1ccc(-c2ncc3c(n2)OCCN(c2ccccc2)C3=O)cc1 the results were Pf Dd2 growth -2%[44.1 µM].
Screening Cn1cc(C(=O)NCc2nnc3n2C(C(=O)NC2CC2)CC3)cn1 (centres undefined) returned Pf Dd2 growth 6%.
Screening C#C[C@H]1CN2CC[C@H]1C[C@@H]2CNCc1ccc(C(C)C)cc1 returned Pf Dd2 growth inactive.
CS(=O)(=O)N(Cc1cccnc1)C1CN(C(=O)Cc2c[nH]c3ccccc23)C1 was read as Pf Dd2 growth -2%.
For Cc1nc([C@H]2CCN(Cc3cccnc3)C[C@H]2NC(=O)C2CC2)n[nH]1 the results were Pf Dd2 growth 30%.
COc1ccccc1CNC(=O)c1ccc(-c2nc(CN3CCc4ccccc43)c(C)o2)cc1 was read as Pf Dd2 growth 10µM*.
For COc1ccc(-c2cc(N3CCC(NC(=O)Cc4ccc(Cl)cc4)CC3)n[nH]2)cc1 the results were Pf Dd2 growth -13%.
`CN(CC(=O)N1CCC(CCOc2ccc(F)cc2)C1)S(=O)(=O)c1cccs1` (centres undefined) gave Pf Dd2 growth -15%.
`Cc1nc(C)c(C(=O)N2CC(Oc3ccccc3-c3nc(C4CC4)no3)C2)s1` gave Pf Dd2 growth inactive.
Screening COc1ccc(CNC(=O)Cn2c(C)cc3nc4n(c(=O)c32)CCCC4)cc1OC returned Pf Dd2 growth -20%.
CC(C)C(=O)N1Cc2ccccc2CC2(CCCCN2Cc2ccncc2)C1 (centres undefined) was read as Pf Dd2 growth 8.9µM*.
For Cc1cn2nc(C(=O)N3CCCCC3)cc2c(N(C)Cc2ccccc2)n1 the results were Pf Dd2 growth 7.1µM*.
CC(=O)N1CCC(C(=O)N2CCCn3cc(-c4ccccc4)nc32)CC1 was read as Pf Dd2 growth 3%.
Screening O=C(CNC(=O)c1cnccn1)NC1CCCc2c1[nH]c1c(Cl)cccc21 (centres undefined) returned Pf Dd2 growth -6%.
`CCN(CC)C(=O)[C@@H]1CCC[C@@H](NC(=O)C2CCOCC2)CN(C)C(=O)C1` gave Pf Dd2 growth inactive.
`Cn1nc(-c2ccccc2)cc1[C@H]1CN2CC[C@H]1C[C@@H]2CNS(=O)(=O)c1cccs1` gave Pf Dd2 growth -13%[44.1 µM].
Screening COCC(=O)N(C1CCOCC1)C1CCN(C(=O)c2cc(Cl)ccc2F)CC1 returned Pf Dd2 growth 9%.
`CO[C@H]1C(=O)N(C(C)C)[C@H]1C1CCN(S(=O)(=O)c2cccs2)CC1` gave Pf Dd2 growth -26%.
For CC[C@H]1CN(C(=O)Nc2cccc(C(F)(F)F)c2)CC[C@H]1CC(=O)NCc1cccc2ccccc12 the results were Pf Dd2 growth 10%.
`CN(CC1CCOCC1)C(=O)c1ccc(Br)o1` gave Pf Dd2 growth -18%.
CCOC(=O)C1(Cc2ccccc2C)CCCN(Cc2cnc(C)s2)C1 (centres undefined) was read as Pf Dd2 growth 11µM*.
Cc1ccc2nc(C3CCN(CC4CCCC4)CC3)[nH]c(=O)c2c1 was read as Pf Dd2 growth 11%[44.1 µM].
Screening COCCOc1cc(=O)n2c(c1C(=O)NCc1ccccc1OC)CCOCC2 returned Pf Dd2 growth -19%.
COCCNC(=O)c1ccc2c(c1)N(C)C(CC(=O)Nc1ccc[nH]c1=O)CO2 (centres undefined) was read as Pf Dd2 growth -8%.
`COc1ccc(N2Cc3c(ncnc3N3CCCN(C(C)=O)CC3)N(C)CC2=O)cc1` gave Pf Dd2 growth 21%.
`Cc1cccc(C(=O)N2CCCCCCNC(=O)[C@@H]3CCCC[C@@H]32)c1` gave Pf Dd2 growth 0%.
For CC(C)CCN1CCC(N2CCN(C(=O)CC3CCCCC3)CC2)C1=O (centres undefined) the results were Pf Dd2 growth -14%.
